Values joined by “and” are separate entries in the source; they are usually repeats but may differ in a detail not shown here. Equal values may be shown once. Hit rate of the full screen: of about 5,500 compounds, about 2,000 (36%) were called active. Inconclusive results (about 18%) are left out. No stated cut-off is given here; in the data, active means normalized growth mostly below about 0.91 (no sharp cut-off); inconclusive means no clear call, values can overlap the other calls; inactive means mostly above about 0.92. The list shows a part of the results.
Experiment: chemical genetic growth profiling, strain panel (AID 1159580);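 further: tested at 20 µM; growth read once vehicle control cultures reached saturation at 30 °C; 1 = growth at the plate median or of vehicle wells; lower values mean less growth of the strain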
Conditions: S. cerevisiae deletion strains, growth OD

Measured: normalized growth

COc1cc(OC)c2c(c1)O[C@H](c1ccc(OC)c(OC)c1)[C@@H](O)C2
inactive: locus YAL021C, strain ccr4, active compounds read low 1.01 | locus YAL026C, strain drs2, active compounds read low 0.961 | locus YAL030W, strain snc1, active compounds read low 0.998 | locus YBL061C, strain skt5, active compounds read low 0.989 | locus YBR009C, strain hhf1, active compounds read low 1 | locus YBR021W, strain FUR4, active compounds read low 1.06 | locus YBR023C, strain chs3, active compounds read low 1 | locus YBR171W, strain sec66, active compounds read low 0.971 | locus YBR229C, strain ROT2, active compounds read low 1.01 | locus YBR231C, strain swc5, active compounds read low 0.981 | locus YBR279W, strain paf1, active compounds read low 1 | locus YCL011C, strain gbp2, active compounds read low 0.986 | locus YCL016C, strain dcc1, active compounds read low 1.02 | locus YCL029C, strain bik1, active compounds read low 1.02 | locus YCL061C, strain MRC1, active compounds read low 0.996 | locus YCL069W, strain vba3, active compounds read low 0.968 | locus YCR088W, strain abp1, active compounds read low 0.984 | locus YDL005C, strain med2, active compounds read low 0.985 | locus YDL035C, strain GPR1, active compounds read low 1.04 | locus YDL040C, strain nat1, active compounds read low 0.992 | locus YDL074C, strain BRE1, active compounds read low 1.11 | locus YDL101C, strain DUN1, active compounds read low 1.02 | locus YDL134C, strain PPH21, active compounds read low 1.09 | locus YDL185W, strain tfp1, active compounds read low 1.03 | locus YDL192W, strain arf1, active compounds read low 1 | locus YDR001C, strain nth1, active compounds read low 0.989 | locus YDR069C, strain doa4, active compounds read low 0.976 | locus YDR101C, strain arx1, active compounds read low 0.99 | locus YDR137W, strain rgp1, active compounds read low 0.949 | locus YDR159W, strain sac3, active compounds read low 0.95 | locus YDR162C, strain NBP2, active compounds read low 1.03 | locus YDR195W, strain ref2 0.976 | locus YDR297W, strain sur2, active compounds read low 0.988 | locus YDR318W, strain mcm21, active compounds read low 1.01 | locus YDR334W, strain swr1, active compounds read low 0.977 | locus YDR335W, strain msn5, active compounds read low 0.983 | locus YDR388W, active compounds read low 1.03 | locus YDR392W, strain spt3, active compounds read low 0.909 | locus YDR502C, strain sam2, active compounds read low 1.02 | locus YEL003W, strain gim4, active compounds read low 0.984 | locus YEL037C, strain rad23, active compounds read low 0.985 | locus YEL061C, strain CIN8 (second series), active compounds read low 0.976 | locus YER015W, strain faa2, active compounds read low 1.01 | locus YER016W, strain bim1, active compounds read low 0.992 | locus YER110C, active compounds read low 0.998 | locus YER111C, strain swi4, active compounds read low 0.994 | locus YER155C, strain BEM2 (second series), active compounds read low 0.947 | locus YER155C, strain BEM2, active compounds read low 1.01 | locus YER167W, strain BCK2, active compounds read low 1.01 | locus YFR010W, strain ubp6, active compounds read low 0.956 | locus YGL078C, strain dbp3, active compounds read low 1.02 | locus YGL086W, strain mad1, active compounds read low 1 | locus YGL167C, strain pmr1, active compounds read low 1 | locus YGL173C, strain kem1, active compounds read low 0.983 | locus YGL227W, strain vid30, active compounds read low 0.982 | locus YGL240W, strain doc1, active compounds read low 1 | locus YGL248W, strain PDE1, active compounds read low 1.05 | locus YGL253W, strain hxk2, active compounds read low 0.939 | locus YGR135W, strain pre9, active compounds read low 1.05 | locus YGR252W, strain gcn5, active compounds read low 1.08 | locus YHR013C, strain ard1, active compounds read low 1.01 | locus YHR027C, strain rpn1, active compounds read low 0.983 | locus YHR030C, strain SLT2, active compounds read low 0.996 | locus YHR079C, strain IRE1 (second series), active compounds read low 1.02 | locus YHR079C, strain IRE1, active compounds read low 0.992 | locus YHR094C, strain hxt1, active compounds read low 1.04 | locus YHR129C, strain ARP1, active compounds read low 1.02 | locus YHR142W, strain chs7, active compounds read low 0.993 | locus YHR200W, strain rpn10, active compounds read low 1.02 | locus YIL066C, strain RNR3, active compounds read low 1.03 | locus YIL073C, strain SPO22, active compounds read low 1.09 | locus YIL125W, strain kgd1, active compounds read low 0.99 | locus YIR030C, strain dcg1, active compounds read low 1.01 | locus YJL092W, strain hpr5, active compounds read low 0.985 | locus YJL095W, strain BCK1 (second series), active compounds read low 0.971 | locus YJL095W, strain BCK1, active compounds read low 1.1 and 0.993 | locus YJL115W, strain asf1, active compounds read low 0.994 | locus YJL129C, strain trk1, active compounds read low 0.965 | locus YJL134W, strain LCB3, active compounds read low 1.01 | locus YJL154C, strain vps35, active compounds read low 0.983 | locus YJL164C, strain tpk1, active compounds read low 1.02 | locus YJL166W, strain qcr8, active compounds read low 0.984 | locus YJL168C, strain set2, active compounds read low 1.01 | locus YJL187C, strain SWE1 (second series), active compounds read low 1.03 | locus YJL187C, strain SWE1, active compounds read low 0.988 | locus YJR043C, strain POL32, active compounds read low 1.04 | locus YJR066W, strain TOR1, active compounds read low 0.941 | locus YKL009W, strain mrt4, active compounds read low 1.05 | locus YKL068W, active compounds read low 1.01 | locus YKL085W, strain MDH1 (second series), active compounds read low 1.02 | locus YKL085W, strain MDH1, active compounds read low 1.02 | locus YKL160W, strain elf1, active compounds read low 1.02 | locus YKL190W, strain CNB1, active compounds read low 1.01 | locus YKR001C, strain vps1, active compounds read low 1.04 | locus YKR026C, strain gcn3, active compounds read low 0.975 | locus YKR091W, strain srl3, active compounds read low 0.996 | locus YLL001W, strain dnm1, active compounds read low 0.972 | locus YLL026W, active compounds read low 0.996 | locus YLL041C, strain sdh2, active compounds read low 0.993 | locus YLR027C, strain aat2, active compounds read low 0.994 | locus YLR039C, strain RIC1, active compounds read low 1.15 | locus YLR058C, strain SHM2, active compounds read low 1.02 | locus YLR102C, strain apc9, active compounds read low 1.01 | locus YLR113W, strain HOG1, active compounds read low 0.971 | locus YLR221C, strain rsa3, active compounds read low 0.953 | locus YLR258W, strain gsy2, active compounds read low 0.99 | locus YLR262C, strain YPT6 (second series), active compounds read low 0.956 | locus YLR268W, strain sec22, active compounds read low 1.02 | locus YLR320W, strain mms22, active compounds read low 0.979 | locus YLR330W, strain CHS5, active compounds read low 1.03 | locus YLR342W, strain FKS1, active compounds read low 0.997 | locus YLR357W, strain rsc2, active compounds read low 0.989 | locus YLR370C, strain arc18, active compounds read low 0.97 | locus YLR371W, strain rom2, active compounds read low 1.05 | locus YLR384C, strain iki3, active compounds read low 1.01 | locus YLR418C, strain cdc73, active compounds read low 1.09 | locus YML016C, strain PPZ1, active compounds read low 1.01 | locus YML032C, strain rad52, active compounds read low 1.01 | locus YML120C, strain ndi1, active compounds read low 1.01 | locus YML124C, strain tub3, active compounds read low 1 | locus YMR058W, strain fet3, active compounds read low 0.981 | locus YMR078C, strain ctf18, active compounds read low 1.03 | locus YMR125W, strain sto1, active compounds read low 0.982 | locus YMR129W, active compounds read low 0.999 | locus YMR205C, strain PFK2, active compounds read low 1.03 | locus YMR223W, strain ubp8, active compounds read low 1.01 | locus YMR231W, strain pep5, active compounds read low 0.973 | locus YMR263W, strain SAP30, active compounds read low 1.01 | locus YMR307W, strain GAS1, active compounds read low 1.22 | locus YNL067W, strain RPL9B, active compounds read low 1.02 | locus YNL071W, strain lat1, active compounds read low 0.989 | locus YNL153C, strain GIM3, active compounds read low 1.03 | locus YNL183C, strain NPR1, active compounds read low 0.931 | locus YNL209W, strain ssb2, active compounds read low 1.01 | locus YNL233W, strain BNI4, active compounds read low 1.07 | locus YNL248C, strain rpa49, active compounds read low 0.968 | locus YNL250W, strain rad50, active compounds read low 1.03 | locus YNL271C, strain bni1, active compounds read low 1.01 | locus YNL298W, strain CLA4, active compounds read low 1.03 | locus YNL307C, strain MCK1, active compounds read low 1.03 | locus YNL322C, strain KRE1 (second series), active compounds read low 1.01 | locus YNR049C, strain mso1, active compounds read low 0.988 | locus YNR052C, strain pop2, active compounds read low 1.04 | locus YOL006C, strain TOP1, active compounds read low 1.3 | locus YOL012C, strain htz1 1.07 | locus YOL147C, strain pex11, active compounds read low 1.01 | locus YOR001W, strain rrp6, active compounds read low 0.925 | locus YOR061W, strain CKA2, active compounds read low 1.02 | locus YOR069W, strain VPS5, active compounds read low 1.01 | locus YOR070C, strain gyp1, active compounds read low 1.01 | locus YOR080W, strain dia2, active compounds read low 0.971 | locus YOR083W, strain WHI5, active compounds read low 1.03 | locus YOR106W, strain vam3, active compounds read low 1.03 | locus YOR136W, strain idh2, active compounds read low 1.01 | locus YOR144C, strain elg1, active compounds read low 1 | locus YOR184W, strain ser1, active compounds read low 1 | locus YOR231W, strain MKK1, active compounds read low 1 | locus YOR265W, strain rbl2, active compounds read low 0.988 | locus YOR270C, strain vph1, active compounds read low 0.969 | locus YOR290C, strain snf2, active compounds read low 0.994 | locus YOR316C, strain cot1, active compounds read low 1.03 | locus YPL051W, strain arl3, active compounds read low 0.985 | locus YPL078C, strain atp4, active compounds read low 1.03 | locus YPL106C, strain sse1, active compounds read low 1.05 | locus YPL240C, strain hsp82, active compounds read low 0.992 | locus YPL256C, strain CLN2, active compounds read low 0.958 | locus YPR119W, strain clb2, active compounds read low 0.999 | locus YPR141C, strain kar3, active compounds read low 1.01 | locus YPR163C, strain tif3, active compounds read low 1.01 | locus YPR167C, strain met16, active compounds read low 1.03 | strain wtn01, active compounds read low 0.997

— PubChem BioAssay AID1159580 (chemical genetic matrix, 2015)
